# Laboratory results as given in a collection of fitness landscapes (doi:10.1126/science.1257360).
# Over roughly 140,000 sequences, “enrichment ratio after two sorts for PhoP signalling” has its median near 0; the highest 2% begin near 11. This excerpt belongs to a sample that is enriched for the highest values.
# B1: PhoQ; a variant is named by its letters at X, in order, P23837 (parent)
# chain: MKKLLRLFFPLSLRVRFLLATAAVVLVLSLAYGMVALIGYSVSFDKTTFRLLRGESNLFYTLAKWENNKLHVELPENIDKQSPTMTLIYDENGQLLWAQRDVPWLMKMIQPDWLKSNGFHEIEADVNDTSLLLSGDHSIQQQLQEVREDDDDAEMTHSVAVNVYPATSRMPKLTIVVVDTIPVELKSSYMVWSWFIYVLSANLLLVIPLLWVAAWWSLRPIEALAKEVRELEEHNRELLNPATTRELTSLVRNLNRLLKSERERYDKYRTTLTDLTHSLKTPLXXLQXXLRSLRSEKMSVSDAEPVMLEQISRISQQIGYYLHRASMRGGTLLSRELHPVAPLLDNLTSALNKVYQRKGVNISLDISPEISFVGEQNDFVEVMGNVLDNACKYCLEFVEISARQTDEHLYIVVEDDGPGIPLSKREVIFDRGQRVDTLRPGQGVGLAVAREITEQYEGKIVAGESMLGGARMEVIFGRQHSAPKDE
# Variants of: B1
# Assay: enrichment ratio after two sorts for PhoP signalling (ratio (wild type AVST 3.29)); higher = more functional
# Conditions: with PhoP (E. coli)
row,Variant,enrichment ratio
1,PSLS,≤ 0.25
2,WGGY,≤ 0.25
3,ITTH,≤ 0.25
4,DSGI,≤ 0.25
5,NRIH,≤ 0.25
6,NATM,≤ 0.25
7,GSIM,11.6
8,KATM,≤ 0.25
9,GATM,15.3
10,GAPM,≤ 0.25
11,GSTM,6.87
12,GSWM,≤ 0.25
13,GAIM,15.4
14,KAIM,≤ 0.25
15,GCCK,≤ 0.25
16,GCIM,24.5
17,GCGM,2.98
18,TSES,2.55
19,SFWK,≤ 0.25
20,AMIT,≤ 0.25
21,NCDK,≤ 0.25
22,DMRV,≤ 0.25
23,EDCW,≤ 0.25
24,MMNP,≤ 0.25
25,DYLI,≤ 0.25
26,GTIM,2.86

row,Variant,enrichment ratio
1,GVIM,19.3
2,NIIM,≤ 0.25
3,GIIM,1.99
4,YHIM,≤ 0.25
5,MAPM,≤ 0.25
6,NVIM,≤ 0.25
7,GGIM,13.9
8,GVWM,≤ 0.25
9,MATM,22.6
10,FMTM,≤ 0.25
11,GNIM,13.4
12,VKAK,≤ 0.25
13,HKPF,≤ 0.25
14,EDLF,≤ 0.25
15,GLPS,≤ 0.25
16,PYPA,≤ 0.25
17,KRQM,≤ 0.25
18,HDQM,≤ 0.25
19,YYGF,≤ 0.25
20,YSDV,≤ 0.25
21,VFWT,≤ 0.25
22,GQSM,20.5
23,FVSM,≤ 0.25
24,MVTM,3.98
25,MVSM,12.3
26,MESM,19

row,Variant,enrichment ratio
1,FQSM,≤ 0.25
2,MVHF,0.626
3,GYSM,≤ 0.25
4,MASM,16.9
5,MQSM,8.88
6,MRSM,≤ 0.25
7,GVSM,0.841
8,LDIM,≤ 0.25
9,MSCN,1.97
10,THNV,≤ 0.25
11,ILTF,0.323
12,GVMY,≤ 0.25
13,KDHR,≤ 0.25
14,GSQM,≤ 0.25
15,GEHF,≤ 0.25
16,GSSF,0.449
17,NESF,≤ 0.25
18,QESM,5.67
19,GESM,17.3
20,GESF,0.55
21,QESF,≤ 0.25
22,TESF,11.5
23,NESM,≤ 0.25
24,TESM,30
25,GSSM,11.2
26,TLHH,≤ 0.25

row,Variant,enrichment ratio
1,FQMV,0.463
2,MHQA,≤ 0.25
3,NHWK,≤ 0.25
4,ITGV,≤ 0.25
5,TASM,13.4
6,KASM,≤ 0.25
7,NASM,≤ 0.25
8,AEWF,≤ 0.25
9,WRRW,≤ 0.25
10,SHND,≤ 0.25
11,THND,29.6
12,MKND,≤ 0.25
13,NHND,≤ 0.25
14,AKND,≤ 0.25
15,TKND,12.6
16,DRLD,≤ 0.25
17,HSGG,≤ 0.25
18,FKNI,≤ 0.25
19,NEDI,≤ 0.25
20,NKAR,≤ 0.25
21,FVHD,≤ 0.25
22,WDYC,≤ 0.25
23,AMPE,≤ 0.25
24,AMTE,15.1
25,NMCL,≤ 0.25
26,AMCE,67.3

row,Variant,enrichment ratio
1,AMIE,≤ 0.25
2,AMCK,≤ 0.25
3,AMCI,14.1
4,AITE,≤ 0.25
5,AMCL,15.7
6,AMCS,5.27
7,AKTE,≤ 0.25
8,AMNL,3.05
9,PGVP,≤ 0.25
10,HSSS,≤ 0.25
11,DNCF,≤ 0.25
12,HRPL,≤ 0.25
13,NSCR,≤ 0.25
14,ILKS,≤ 0.25
15,APIM,≤ 0.25
16,QGSM,9.07
17,AMPA,≤ 0.25
18,AMCA,19.4
19,AMPI,0.985
20,MMHC,≤ 0.25
21,GNIQ,9.19
22,NQIQ,≤ 0.25
23,GDIQ,17.5
24,GDNT,≤ 0.25
25,GDHP,1.16
26,GDLT,≤ 0.25

row,Variant,enrichment ratio
1,GDIT,14
2,GQIQ,14.9
3,GDHQ,≤ 0.25
4,VNKQ,≤ 0.25
5,GRCH,≤ 0.25
6,YDLC,≤ 0.25
7,IFMM,≤ 0.25
8,SGLM,17.9
9,CFLM,≤ 0.25
10,SGFM,5.94
11,GGLM,2.85
12,SGFA,≤ 0.25
13,TGLM,26.9
14,RGLM,≤ 0.25
15,NGLM,13.2
16,HGLM,16.4
17,HFLM,≤ 0.25
18,HRLM,≤ 0.25
19,AGLM,6.12
20,RWIP,≤ 0.25
21,VHKL,≤ 0.25
22,MHLQ,≤ 0.25
23,DMYA,≤ 0.25
